# Reference: the supplement of paper PMC12636033
# ± gives the standard deviation of the averaged measurements. Over roughly 33,000 sequences, “E-score (rank enrichment, -0.5 to 0.5)” has its median near -0.0043; the highest 2% begin near 0.24. Shown is part of a subset that was picked to be rich in the highest values.
# Test system: 2Sp-muMax20 (muMax20 with two 2,6-bis(methyl)pyridine Cys staples)
# Assay: PBM 8-mer E-score (E-score (rank enrichment, -0.5 to 0.5)); higher = stronger preferential binding
# Protocol: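 Protein binding microarray (universal PBM chip covering all 10-mers in fixed probe flanks) with chemically synthesized human Max(13-93) bHLH-LZ analogs (not full-length Max) bearing noncanonical residues (hArg, Tha, Aib, Nle at 65) and aromatic Cys staples. Read-out per 8-mer (and its reverse complement): E-score (rank-based enrichment, -0.5 to 0.5) and Z-score of median probe intensity.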
row,Sequence,PBM 8-mer E-score
1,AAAGGAGA,0.0434 ± 0.019
2,CGACTGGC,-0.148 ± 0.052
3,CCTCAAGA,0.175 ± 0.069
4,AGACTTAG,-0.023 ± 0.017
5,CAGCGGGG,-0.157 ± 0.043
6,AGCACGTC,-0.0658 ± 0.05
7,GACGTGCC,-0.0934 ± 0.065
8,TGATGCCA,0.033 ± 0.029
9,AGGCACTC,-0.155 ± 0.0063
10,ATATGGGG,0.239 ± 0.024
11,CATGGCAG,0.0778 ± 0.016
12,CACGAAAC,0.164 ± 0.018
13,AAGCATCC,-0.0641 ± 0.07
14,CGCAAGAC,-0.023 ± 0.0044
15,GAACAAAC,0.046 ± 0.051
16,ACCTCTGC,-0.0962 ± 0.11
17,ACAATACA,0.0638 ± 0.061
18,ATAAATTG,0.106 ± 0.026
19,CATGCACG,0.0888 ± 0.024
20,AACGTGCC,0.0275 ± 0.036
21,AATATGGC,0.302 ± 0.044
22,AGTGGAAA,0.185 ± 0.0052

row,Sequence,PBM 8-mer E-score
1,CGAAACGA,-0.0544 ± 0.031
2,AATGCAAC,0.136 ± 0.035
3,ACACATGA,0.0699 ± 0.082
4,AATGGGTA,0.0946 ± 0.14
5,ACACGCGA,0.211 ± 0.037
6,GAAATGTA,0.0185 ± 0.077
7,AATAGGTA,0.198 ± 0.0069
8,ACATTATG,0.147 ± 0.1
9,ACGTTGAA,0.123 ± 0.036
10,ACCCCACC,0.236 ± 0.05
11,ACATTATA,0.282 ± 0.0059
12,CAGCATGA,0.131 ± 0.046
13,CATAACTA,0.0886 ± 0.054
14,TACTATAA,0.261 ± 0.011
15,AGTTAACA,0.145 ± 0.13
16,TCCCCAAA,0.256 ± 0.079
17,CAGTACTA,0.128 ± 0.056
18,GATATATC,0.102 ± 0.037
19,AATAACAA,0.259 ± 0.041
20,AAAAAGCA,0.206 ± 0.014
21,CCTGCGAC,-0.0368 ± 0.021
22,ATAACCAC,0.243 ± 0.014

row,Sequence,PBM 8-mer E-score
1,AGAGGCAG,-0.125 ± 0.069
2,ATAACAAC,0.0625 ± 0.012
3,GGTGTTGA,0.0564 ± 0.02
4,TAGGTCCA,-0.13 ± 0.058
5,CTGATGTA,-0.072 ± 0.074
6,ACTCCCCC,-0.187 ± 0.021
7,ATTTCAAA,0.0933 ± 0.0025
8,AGCACGTG,0.4333 ± 0.0023
9,CACGTGTA,0.389 ± 0.023
10,GATCAGTA,0.141 ± 0.0015
11,ATCAATTA,0.28 ± 0.041
12,CTCCCCAC,0.278 ± 0.015
13,ACCACGGT,-0.234 ± 0.057
14,CCCGCCCG,0.16 ± 0.065
15,CAGCACTC,0.0109 ± 0.049
16,AATAGTGA,-0.033 ± 0.029
17,CGATGTGA,0.0746 ± 0.018
18,CTCGCTTC,-0.0128 ± 0.0032
19,ACGCACGA,0.0583 ± 0.035
20,CGCAAAAA,-0.00934 ± 0.005
21,CTCGCGAC,0.0452 ± 0.004
22,GCCCCACA,0.223 ± 0.042

row,Sequence,PBM 8-mer E-score
1,CAGCATGC,0.245 ± 0.055
2,ATGCGGTC,-0.0281 ± 0.033
3,ACTCACTG,0.0171 ± 0.1
4,GTACCAAC,-0.0554 ± 0.078
5,CTTAAATA,0.139 ± 0.098
6,ACCGCATG,0.132 ± 0.074
7,CATATAAC,0.228 ± 0.076
8,GCTAGACC,-0.164 ± 0.049
9,CTAATCAG,-0.0147 ± 0.026
10,CGAATGCC,-0.0493 ± 0.096
11,CCATTCGC,-0.13 ± 0.11
12,ATACCAGA,0.118 ± 0.019
13,GAGAGACA,-0.174 ± 0.03
14,ATACTTTA,0.255 ± 0.07
15,AATTGATA,0.252 ± 0.025
16,CTTATAAA,0.184 ± 0.071
17,TATGGGGA,0.283 ± 0.028
18,CATATTAG,0.222 ± 0.025
19,CGTATACG,0.279 ± 0.086
20,CCAAGCAC,0.235 ± 0.038
21,ATATTCAG,0.126 ± 0.074
